The source of these data is PubChem BioAssay (Tox21).

“And” between values parts separate entries of the source, which are not always exact repeats. Identical values can stand only once. The source made the active and inactive calls. Unless noted, calls follow the shape of the dose curve; as a rule, active = well fitted curve in the direction sought with a large enough effect in the repeat runs; inconclusive = weak or mixed curves; inactive = no such curve, though single readings can be large; an effect the other way counts as inactive or inconclusive.

A short description of test [1]: qHTS assay to identify small molecule antagonists of the thyroid receptor (TR) signaling pathway - cell viability counter screen (AID 743064). Also: nearly all actives have a fitted effect of over 50% in size. The method, boiled down:
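GH3.TRE-Luc rat pituitary cells carrying a TRE-luciferase reporter were treated with compound plus 1 nM T3 (final) for 23.5 h at 37 °C. Viability was then read in the same wells by CellTiter-Fluor fluorescence after a further 30 min.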
For orientation: Quantitative high-throughput screening tests each substance at several concentrations.

Test [2] deals with Estrogen receptor (Homo sapiens) (UniProt P03372). Briefly: qHTS assay to identify small molecule antagonists of the estrogen receptor alpha (ER-alpha) signaling pathway (AID 743069; active = well fitted curve in the direction sought with a large enough effect in the signal ratio in the repeat runs, not every such curve was filed as active; inconclusive = weak or mixed curves, or effect the other way; inactive = no such curve, though single readings can be large or run the other way; the % refers to the signal ratio; also: potency is read from the fitted curve at half-maximal effect). The method, boiled down: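 Reporter cells (ER-alpha-bla, HEK293 background) are conditioned overnight in stripped-serum medium (2% charcoal-stripped FBS). Compound and 17beta-estradiol exposure runs 18 hr at 37C, 5% CO2.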

Test [3] in a line: qHTS assay to identify small molecule antagonists of the estrogen receptor alpha (ER-alpha) signaling pathway - cell viability counter screen (AID 743074; calls by dose curve;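 also: HEK293 cells carrying ER-alpha-UAS-bla reporter stimulated with 17beta-estradiol; nearly all actives have a fitted effect of over 45% in size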; also: potency is read from the fitted curve at half-maximal effect).
For test [4], the target named is Estrogen receptor (Homo sapiens) (UniProt P03372). Briefly: qHTS assay to identify small molecule agonists of the estrogen receptor alpha (ER-alpha) signaling pathway (AID 743075; calls by dose curve;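 also: HEK293 GripTite cells with ER-alpha and UAS-driven beta-lactamase reporter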; also: potency is read from the fitted curve at half-maximal effect).
Test [5] has the same target. The test is described as follows: qHTS assay to identify small molecule agonists of the estrogen receptor alpha (ER-alpha) signaling pathway using the BG1 cell line (AID 743079). Also: nearly all actives have a fitted effect of over 20% in size. Also: potency is read from the fitted curve at half-maximal effect. To be noted: BG1Luc4E2 cells, ERE-luciferase agonist, 22 h; activation: at 70.3 µM (top of the series).
The nature of test [6]: qHTS assay to identify small molecule antagonists of the estrogen receptor alpha (ER-alpha) signaling pathway using the BG1 cell line (AID 743080; calls by dose curve;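 also: BG1 cells stimulated with 17beta-estradiol alongside compound; nearly all actives have a fitted effect of over 25% in size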; also: potency is read from the fitted curve at half-maximal effect). The essentials: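 Readout is ONE-Glo luminescence, taken 30 min at room temperature after reagent addition, preceded by a CellTiter-Fluor viability read; BG1-Luc-4E2 cells had received compound and 17beta-estradiol for 21.5 h at 37 C.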

Test [7] in a line: qHTS assay to identify small molecule antagonists of the estrogen receptor alpha (ER-alpha) signaling pathway using the BG1 cell line - cell viability counter screen (AID 743081).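 Also: compound given together with 17beta-estradiol as the ER stimulus; nearly all actives have a fitted effect of over 45% in size.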 Also: potency is read from the fitted curve at half-maximal effect.
The next test concerns the target Aromatase (Homo sapiens) (UniProt P11511). The test is described as follows: qHTS assay to identify aromatase inhibitors (AID 743083). Also: nearly all actives have a fitted effect of over 55% in size. Also: potency is read from the fitted curve at half-maximal effect.
Test [8] has as its system thyroid hormone receptor (rat, GH3 cells). The test is described as follows: qHTS assay to identify small molecule agonists of the thyroid receptor (TR) signaling pathway (AID 743066; calls by dose curve).
Test [9] in a line: qHTS assay to identify small molecule antagonists of the thyroid receptor (TR) signaling pathway (AID 743065). Also: nearly all actives have a fitted effect of over 55% in size. Also: potency is read from the fitted curve at half-maximal effect. The essentials:
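GH3.TRE-Luc rat pituitary cells (two TREs driving luciferase) were dosed with compound, then stimulated with 1 nM T3 (final) for 23.5 h at 37 C. ONE-Glo luminescence was the read-out, with CellTiter-Fluor fluorescence as the cytotoxicity counter-screen.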

Chain of Estrogen receptor (Homo sapiens) (P03372 whole entry, looked up): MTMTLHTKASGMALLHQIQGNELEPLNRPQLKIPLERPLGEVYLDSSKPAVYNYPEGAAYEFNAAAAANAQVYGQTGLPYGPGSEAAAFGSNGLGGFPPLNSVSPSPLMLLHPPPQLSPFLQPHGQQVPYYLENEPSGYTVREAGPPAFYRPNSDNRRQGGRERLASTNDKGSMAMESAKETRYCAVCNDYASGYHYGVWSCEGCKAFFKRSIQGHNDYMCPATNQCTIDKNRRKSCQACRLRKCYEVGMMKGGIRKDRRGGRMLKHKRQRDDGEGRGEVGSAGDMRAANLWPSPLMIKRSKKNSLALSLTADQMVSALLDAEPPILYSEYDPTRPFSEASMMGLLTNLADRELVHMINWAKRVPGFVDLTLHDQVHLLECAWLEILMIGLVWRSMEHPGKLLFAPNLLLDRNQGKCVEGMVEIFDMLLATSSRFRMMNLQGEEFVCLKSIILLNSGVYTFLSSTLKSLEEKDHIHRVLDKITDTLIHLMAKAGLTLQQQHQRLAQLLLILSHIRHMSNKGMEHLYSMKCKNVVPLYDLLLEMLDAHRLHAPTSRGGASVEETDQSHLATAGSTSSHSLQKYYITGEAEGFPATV
Chain of Aromatase (Homo sapiens) (P11511 whole entry, looked up): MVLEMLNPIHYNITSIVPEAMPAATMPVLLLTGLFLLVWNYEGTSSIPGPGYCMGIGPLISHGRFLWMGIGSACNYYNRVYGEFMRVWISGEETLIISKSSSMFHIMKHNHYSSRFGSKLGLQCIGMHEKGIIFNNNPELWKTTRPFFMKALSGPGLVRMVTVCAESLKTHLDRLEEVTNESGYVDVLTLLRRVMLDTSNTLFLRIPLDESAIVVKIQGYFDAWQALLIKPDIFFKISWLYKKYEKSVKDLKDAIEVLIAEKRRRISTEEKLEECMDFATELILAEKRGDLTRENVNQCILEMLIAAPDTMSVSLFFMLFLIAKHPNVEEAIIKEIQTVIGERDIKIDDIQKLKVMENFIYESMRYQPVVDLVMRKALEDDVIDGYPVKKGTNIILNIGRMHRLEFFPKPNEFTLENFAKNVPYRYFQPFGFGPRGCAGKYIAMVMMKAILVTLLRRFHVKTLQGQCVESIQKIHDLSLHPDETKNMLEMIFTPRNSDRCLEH

`CCC(=O)OC`: the Potency entry in [1], in test [2], in test [3], in [4], in test [5] and in [6] was “inactive” in each case. Besides, the Potency entry (in test [7]; with Aromatase (Homo sapiens)) was “inactive” throughout.
In the case of `Oc1cccc(Nc2ccccc2)c1`, the Potency result (in [1]; in the test with Aromatase (Homo sapiens)) was “inactive” throughout. Further, the compound was called inactive in test [8]. Further, the Potency in test [4] is 57.6 µM [activator] (active); in test [5], 25.4 µM (active).
For the compound `CCC(OCCCOC)OC(C)=O` (stereo not given), the Potency entry (in [1]; in test [3]; in [7]; with Aromatase (Homo sapiens)) was “inactive” throughout. In test [8], the compound was called inactive.
`CCOc1ccccc1O[C@H](c1ccccc1)[C@H]1CNCCO1`: the Potency in test [9] is 26.6 µM (active). Besides, the outcome in [8] was inactive. Moreover, the Potency entry in [2], in test [3], in test [4], in [5], in test [6] and in test [7] was “inactive” throughout. Moreover, the Potency result in the test with Aromatase (Homo sapiens) is “inactive”.
Consider `CCn1cc(C(=O)O)c(=O)c2cc(F)c(N3CCNCC3)cc21`, for which the Potency result in test [9], in [2], in test [3], in test [4], in test [5] and in test [6] was “inactive” each time. Moreover, the Potency result (in [7]; with Aromatase (Homo sapiens)) was “inactive” throughout. In addition, the call in test [8] was inactive.
`Nc1nc2ccc([N+](=O)[O-])cc2s1`: the Potency in test [9] was 48.6 µM (active). The outcome in test [8] was inactive. Also, the Potency result in the test with Aromatase (Homo sapiens) is “inactive”.
Consider `Oc1cccc(O)c1O`, for which the Potency entry (in [9]; in test [3]; in test [6]; in test [7]; with Aromatase (Homo sapiens)) was “inactive” each time. In addition, the compound was called inactive in test [8]. Moreover, the Potency in test [4] was 21.3 µM [inconclusive] (active) and 54.5 µM [inconclusive] (active); in [5], 5.96 µM (active).
Take `CC1=C(Br)C(=O)C(Br)=C/C1=C(/c1ccccc1S(=O)(=O)O)c1cc(Br)c(O)c(Br)c1C`: the results for the Potency (in test [9]; in test [7]; in the test with Aromatase (Homo sapiens)) were 18.6 µM (active), 37 µM (active) and 18.6 µM (active), respectively. Besides, the compound was classed as inactive in test [8].
In the case of `C1COC1`, the Potency entry in [9], in [2], in [3], in test [4], in [6] and in test [7] was “inactive” in each case. In the test with Aromatase (Homo sapiens), the Potency result is “inactive”. Moreover, the call in test [8] was inactive.
For the compound `CC(=O)Nc1cc(S(=O)(=O)O)cc2cc(S(=O)(=O)O)c(N=Nc3ccccc3)c(O)c12`, the Potency entry (in [9]; in test [2]; in [3]; in test [4]; with Aromatase (Homo sapiens)) was “inactive” throughout. Moreover, the result in test [8] was inactive. For the same compound, in [7], the Potency is 8.63 µM (active).
On to `C/C=C/C=C/C=O`, for which the Potency result in [9], in test [2], in [4], in [5], in test [6] and in [7] was “inactive” in each case. Also, the Potency entry in the test with Aromatase (Homo sapiens) was “inactive”. The result in test [8] was inactive.
For `C[C@@]12CCC[C@H]1[C@@H]1CC[C@H]3C[C@@H](O)CC[C@]3(C)[C@H]1CC2`, the Potency entry in test [9] and in [7] was “inactive” throughout. Also, in [8], the compound was called inactive.
As for `COc1ccccc1NC(=O)c1cc2ccccc2cc1O`, the results for the Potency (in test [9]; with Aromatase (Homo sapiens)) were 17.2 µM (active) and 24.3 µM (active), respectively. Further, in test [8], the compound was classed as inactive. Further, the Potency entry in test [4] was “inactive”.
As for `Cc1ccccc1S`, the Potency result in test [9], in [2], in test [3], in [4], in [5] and in [6] was “inactive” each time. Besides, the Potency entry (in [7]; with Aromatase (Homo sapiens)) was “inactive” in each case. Moreover, the compound was called inactive in [8].
For the compound `C/C=C\C/C=C/CCCCCCCCOC(C)=O`, the Potency in [9] was 68.6 µM (active). In test [8], the compound was classed as inactive. Also, the Potency entry in [2], in test [3], in [4], in test [5], in test [6] and in test [7] was “inactive” in each case. In the test with Aromatase (Homo sapiens), the Potency result is “inactive”.
In the case of `O=c1cc(-c2ccccc2)oc2ccc3ccccc3c12`, the Potency in test [9] is 9.69 µM (active); in test [5], 2.43 µM (active); with Aromatase (Homo sapiens), 13.7 µM (active). Moreover, in [8], the compound was called inactive. In addition, the Potency result in test [4] and in test [7] was “inactive” throughout.
As to `C[C@H]1c2cccc(O)c2C(O)=C2C(=O)[C@]3(O)C(O)=C(C(N)=O)C(=O)[C@@H](N(C)C)[C@@H]3[C@@H](O)[C@@H]21`, the Potency result in [9], in test [3], in test [4], in test [5], in test [6] and in test [7] was “inactive” throughout. Further, in the test with Aromatase (Homo sapiens), the Potency result is “inactive”. Further, the result in [8] was inactive.
Consider `O=C(CCCN1CC=C(n2c(=O)[nH]c3ccccc32)CC1)c1ccc(F)cc1`, for which the outcome in test [8] was inactive. The Potency result in [2], in test [3], in test [4], in test [5], in test [6] and in test [7] was “inactive” in each case. Also, in the test with Aromatase (Homo sapiens), the Potency entry is “inactive”.
As to `CCOC(=O)c1ccccc1C(=C1C=C(Br)C(=O)C(Br)=C1)c1cc(Br)c(O)c(Br)c1`, the Potency in test [9] was 18.2 µM (active); in [2] it was 5.8 µM [inconclusive] (active). In [8], the compound was called inactive. Moreover, the Potency entry (in test [5]; in test [7]; in the test with Aromatase (Homo sapiens)) was “inactive” in each case.
With `O=c1cc(-c2ccccc2)oc2cc(O)cc(O)c12`, the Potency in test [9] is 54.5 µM (active). The result in test [8] was inactive. For the same compound, the Potency entry in test [3] and in [7] was “inactive” throughout.
For `c1ccc(C[n+]2cccc3ccccc32)cc1`, the Potency entry (in test [9]; in [3]; in test [4]; with Aromatase (Homo sapiens)) was “inactive” each time. Further, the result in [8] was inactive. Also, the Potency in [2] was 49 µM [inconclusive] (active); in test [6] it was 61.1 µM (active).
For `CCCCC(CC)COP(=O)(O)O` (stereo not given), the call in test [8] was inactive. Moreover, the Potency in test [2] is 39.6 µM [inconclusive] (active). Also, the Potency entry (in test [3]; in [4]; in test [5]; in test [6]; in test [7]; with Aromatase (Homo sapiens)) was “inactive” each time.
`COc1cc(C(=O)NC2CCN(C)CC2)ccc1Nc1ncc2c(n1)N(C1CCCC1)CC(F)(F)C(=O)N2C`: the Potency in test [9] is 0.0628 µM (active); in [2], 1.59 µM [inconclusive] (active); in [3], 40 µM (active); in test [6], 0.25 µM (active). The Potency result in test [4] is “inactive”.
Regarding `FC(F)(F)c1ccccc1Cl`, the Potency entry in [9], in [2], in test [3], in test [4], in test [5] and in test [6] was “inactive” each time. Also, the Potency result (in test [7]; with Aromatase (Homo sapiens)) was “inactive” throughout. The compound was classed as inactive in test [8].
